Screening results (PubChem BioAssay)
ELG1 DNA repair = inhibitors of ELG1-dependent DNA repair in HEK293T cells. HEK293T ELG1-luciferase reporter, luminescence, 16 h; DNA damage induced by 5-fluorouridine. AID 504467. Potency, µM (titrated, usually from 46.1 µM), usual class: inhibitors. 2.3% of 330,000 active; also: nearly all actives have a fitted effect of over 55% in size
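DMSO vehicle served as the neutral condition. Each well held 2,000 cells given 5-fluorouridine plus compound; after 16 hr at 37 °C/5% CO2, ONE-Glo was added and luciferase measured 30 min later.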
KB-3-1 tox = kills parental KB-3-1 adenocarcinoma cells | KB-3-1 viability, CellTiter-Glo ATP luminescence, 72 h | AID 1347075 | Potency, µM (top dose mostly 46.1 µM), actives largely listed as cytotoxic | 1.4% of 400,000 active; also: nearly all actives have a fitted effect of over 60% in size
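Cells are dispensed, compounds pinned in, plates held at 37 °C for 72 h, then CellTiter-Glo is added and luminescence read after 10 minutes. Cell line: parental KB-3-1 in phenol-red-free DMEM, 10% FBS.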
MCF10A rereplic = inducers of DNA re-replication in MCF 10A breast cells; MCF 10A DNA re-replication, Hoechst nuclear intensity, 48 h; Potency, µM (titrated, usually from 46.1 µM), hits mostly activators; 2.9% of 350,000 active; also: nearly all actives have a fitted effect of over 50% in size
SW480 rereplic = inducers of DNA re-replication in SW480 colon cancer cells | SW480 DNA re-replication, Hoechst DNA content imaging, 48 h | Potency, µM (doses to about 46.1 µM), actives largely listed as activators | 1.8% of 340,000 active | AID 624297; also: nearly all actives have a fitted effect of over 55% in size
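Quantitative HTS format with DMSO vehicle controls; 48 hr drug incubation at 37 C, then 40 min Hoechst staining and scanning imager measurement at 405 nm excitation.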
KB-V1 MDR tox = kills drug-selected multidrug resistant KB-V1 cells; Potency, µM (titrated, usually from 46.1 µM), actives largely listed as cytotoxic; KB-V1 MDR cells viability, CellTiter-Glo, 72 h; 3.4% of 400,000 active; also: nearly all actives have a fitted effect of over 60% in size
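Drug-selected KB-V1 cells, grown in DMEM lacking phenol red with 10% FBS, receive compound titrations; after three days at 37 degrees C, surviving cell ATP is quantified by CellTiter-Glo luminescence and responses normalized and curve-fitted.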
Each line names hits and unclear results; the compound was inactive in the other large screens. Shown are actives, neighbours in structure and some others; about 8.1% of the full set was active somewhere. Calls follow the shape of the dose curve; as a rule, active = well fitted curve in the direction sought with a large enough effect; inconclusive = small, poorly fitted or top-dose-only effect, or another doubt; inactive = no such curve, though single readings can be large; an effect the other way counts as inactive or inconclusive.

COc1ccc(-c2ccc3oc(-c4ccc(OC)cc4)c(C#CCO)c3c2)cc1	MCF10A rereplic inconclusive, SW480 rereplic 26µM (no result: ELG1 DNA repair)
C/C(=N\NC(=O)c1cc(-c2cccnc2)nc2ccccc12)c1ccccc1O	ELG1 DNA repair inconclusive, MCF10A rereplic inconclusive, KB-V1 MDR tox 6.5µM
Cc1sc(NC(=O)COc2ccccc2)c(C#N)c1-c1ccccc1	ELG1 DNA repair inconclusive, KB-V1 MDR tox 16µM
Cc1ccc([N+](=O)[O-])cc1S(=O)(=O)Nc1ccc(O)c(Sc2ncn[nH]2)c1	none
CCOC(=O)c1ccc(NC(=S)NNC(=O)c2cc(-c3cccnc3)nc3ccccc23)cc1	ELG1 DNA repair 15µM, MCF10A rereplic inconclusive
CC(C)CC1NC(=S)N(Cc2ccccc2)C1=O (stereo not given)	KB-3-1 tox inconclusive, MCF10A rereplic inconclusive, SW480 rereplic inconclusive, KB-V1 MDR tox 21µM
CCn1c(=O)cc(OCC(=O)N2CCN(c3ccccc3OC)CC2)c2ccccc21	KB-3-1 tox inconclusive (no result: ELG1 DNA repair, MCF10A rereplic, SW480 rereplic)
COc1ccccc1-n1c(SCc2cc(=O)oc3cc(O)ccc23)nc2ccccc2c1=O	ELG1 DNA repair inconclusive, KB-3-1 tox inconclusive, MCF10A rereplic inconclusive, KB-V1 MDR tox 18µM
CSc1nccc(-c2sc(SC)c(C#N)c2-c2ccccc2)n1	MCF10A rereplic inconclusive, KB-V1 MDR tox inconclusive
COc1ccc(C(=O)Nc2ccc(-c3nc4ncccc4o3)cc2C)cc1Br	none (no result: ELG1 DNA repair, MCF10A rereplic, SW480 rereplic)
COc1ccccc1NC(=O)Nc1nc(CC(=O)N2CCN(c3ccccc3)CC2)cs1	ELG1 DNA repair inconclusive, KB-3-1 tox inconclusive, MCF10A rereplic inconclusive, KB-V1 MDR tox inconclusive
O=C(c1cc([N+](=O)[O-])ccc1N1CCCCC1)N1CCCCC1	KB-V1 MDR tox 16.4µM
CC(OCC(O)CN(C)CCOc1ccccc1)c1ccc(Cl)cc1 (stereo not given)	ELG1 DNA repair inconclusive, KB-V1 MDR tox 16µM
COc1ccccc1OCC(O)Cn1c(=N)n(Cc2ccccc2)c2ccccc21 (stereo not given)	ELG1 DNA repair inconclusive, KB-3-1 tox 16µM, MCF10A rereplic inconclusive, SW480 rereplic inconclusive, KB-V1 MDR tox inconclusive
COc1ccc(/C=N/NC(=O)c2ccc(CN3c4cccc5cccc(c45)S3(=O)=O)cc2)cc1	ELG1 DNA repair inconclusive
N=c1c(C(=O)NCC2CCCO2)cc2c(=O)n3ccccc3nc2n1C1CCCCC1 (stereo not given)	MCF10A rereplic 15µM, SW480 rereplic inconclusive
O=C(Cn1cnc2c(nnn2Cc2ccc(F)cc2)c1=O)N1CCN(c2ccccc2)CC1	ELG1 DNA repair inconclusive, KB-V1 MDR tox 9.2µM
Cc1nnsc1S(=O)c1ccc(Cl)cc1 (stereo not given)	ELG1 DNA repair inconclusive, KB-3-1 tox inconclusive, SW480 rereplic inconclusive
O=C(COc1ccccc1C(=O)NCc1ccccn1)Nc1ccc(Br)cc1	ELG1 DNA repair 16.4µM
Cc1nc(N2CCN(C(=O)c3ccco3)CC2)c2oc3ccccc3c2n1	ELG1 DNA repair inconclusive, KB-3-1 tox 12µM, MCF10A rereplic inconclusive, SW480 rereplic 8.2µM, KB-V1 MDR tox inconclusive
CCOC(=O)CN1C(=O)S/C(=C/c2ccc3c(c2)n(C)c(=O)n3C)C1=O	ELG1 DNA repair inconclusive
COc1ccc(C(=O)Nc2nc(-c3cccs3)cs2)cc1	KB-3-1 tox inconclusive, MCF10A rereplic inconclusive, KB-V1 MDR tox 5.8µM (no result: ELG1 DNA repair)
Cc1cc(C(=O)NC2CCCc3c2cnn3-c2cccc(C)c2C)no1 (stereo not given)	ELG1 DNA repair inconclusive, KB-3-1 tox 1.8µM, KB-V1 MDR tox inconclusive
CC1(C2CC2)NC(=O)N(CC(=O)N2CCN(c3ccccc3Cl)CC2)C1=O (stereo not given)	ELG1 DNA repair inconclusive
Cc1cccc(C(C)C)c1NC(=O)C1CCCN1S(=O)(=O)c1cccc2nsnc12 (stereo not given)	KB-V1 MDR tox inconclusive (no result: ELG1 DNA repair, MCF10A rereplic, SW480 rereplic)
CC(NC(c1ccccc1)c1ccccc1)C(=O)N1CCCc2ccccc21 (stereo not given)	KB-3-1 tox 18.4µM, MCF10A rereplic inconclusive, KB-V1 MDR tox 13µM
CC1CCCCN1C(=O)COC(=O)c1ccc(S(C)(=O)=O)c([N+](=O)[O-])c1 (stereo not given)	KB-3-1 tox inconclusive (no result: ELG1 DNA repair, MCF10A rereplic, SW480 rereplic)
Cc1cc(N2CCOCC2)nc(N2CCOCC2)c1C#N	KB-3-1 tox inconclusive, KB-V1 MDR tox 7.3µM (no result: ELG1 DNA repair, MCF10A rereplic, SW480 rereplic)
Cc1cc(=O)[nH]c(SCc2cccc3ccccc23)n1	none
CC(=O)N1CCN(c2ccc(NC(=O)c3ccc([N+](=O)[O-])o3)cc2Cl)CC1	ELG1 DNA repair 18µM, KB-3-1 tox inconclusive, MCF10A rereplic 3.3µM, SW480 rereplic inconclusive, KB-V1 MDR tox inconclusive
O=C(Nc1nc(-c2ccccc2)nc2ccccc12)c1ccc(F)cc1	ELG1 DNA repair inconclusive, MCF10A rereplic 18µM, SW480 rereplic inconclusive
CCOC(=O)c1c(CSc2ccccc2)n(C)c2ccc(O)c(CN3CCOCC3)c12	ELG1 DNA repair inconclusive
COC(=O)c1cn(C(=O)c2ccc(OC)cc2)c2ccccc12	KB-3-1 tox inconclusive, MCF10A rereplic 5.8µM, SW480 rereplic 2.3µM
O=C(c1cc(COc2ccc(F)cc2F)on1)N1CCN(C2CCCC2)C(=O)C1	KB-V1 MDR tox 5.2µM
O=C(Nc1ccc(Cl)cc1)C1CCCN(c2ncnc3c2nc2n3CCCCC2)C1 (stereo not given)	ELG1 DNA repair 23µM, KB-3-1 tox inconclusive, MCF10A rereplic 16µM
CCOc1cccc(C(=O)Nc2ccc(N3CCCC3)cc2)c1	ELG1 DNA repair inconclusive, KB-3-1 tox inconclusive, SW480 rereplic inconclusive
COc1ccccc1CNC(=O)CN1CCN(c2ccc(C(C)=O)cc2)CC1	KB-V1 MDR tox inconclusive
O=C(NCc1cccc(C(F)(F)F)c1)c1cccc(S(=O)(=O)NCc2ccccc2)c1	ELG1 DNA repair inconclusive, MCF10A rereplic inconclusive, KB-V1 MDR tox 18.4µM
CCOC(=O)[C@H](CCc1ccccc1)N[C@@H](C)C(=O)N1Cc2ccccc2C[C@H]1C(=O)O	MCF10A rereplic 0.12µM (no result: ELG1 DNA repair)
CC1CCN(C(=O)CSc2nc(-c3ccccc3)no2)CC1	none (no result: ELG1 DNA repair, MCF10A rereplic, SW480 rereplic)
COc1ccc(-c2cc(C(F)(F)F)nc(NCCc3ccccc3)n2)cc1	none (no result: ELG1 DNA repair, MCF10A rereplic, SW480 rereplic)
N#CC(c1ccccc1)N(CCCCl)C(=O)c1ccccc1 (stereo not given)	MCF10A rereplic inconclusive, SW480 rereplic 14.6µM
Cc1ccc(O)c(C(=O)c2cnc3c(c2)COc2ccccc2-3)c1	ELG1 DNA repair 16µM, MCF10A rereplic inconclusive
Cc1cc(S(=O)(=O)NCc2ccccc2)ccc1OCC(=O)Nc1cccc([N+](=O)[O-])c1	ELG1 DNA repair inconclusive, MCF10A rereplic inconclusive, KB-V1 MDR tox 13µM
COc1ccc(NC(=O)CCOc2ccc(C)cc2)cc1S(=O)(=O)N1CCOCC1	KB-V1 MDR tox 18.4µM
COc1c(C)cc(C(=O)C2CCCN(C(=O)c3ccc4[nH]ccc4c3)C2)cc1C (stereo not given)	ELG1 DNA repair inconclusive
CCOC(=O)c1c(NC(=O)c2ccc(Cl)cc2)csc1C	KB-V1 MDR tox 9.2µM
COc1cc(/C=N/Nc2ccc(Cl)c(C(=O)O)c2)ccc1OC(=O)c1ccccc1F	KB-V1 MDR tox inconclusive
